Assay results as given in PubChem BioAssay (NCATS).
Results filed as inconclusive are left out. Activity calls are given as the source filed them. Calls come from the whole dose curve; as a rule, active = well fitted curve in the direction sought with a large enough effect; inconclusive = small, poorly fitted or top-dose-only effect, or another doubt; inactive = no such curve, though single readings can be large; an effect the other way counts as inactive or inconclusive.

Experiments:
[1] = NS1 protein of Zika virus - qHTS assay to identify small molecule inhibitors in human HEK 293 cells (AID 1347053); note: series mostly up to about 46 µM; nearly all actives have a fitted effect of over 55% in size
In short: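 Readout was TR-FRET using paired anti-NS1 antibodies after 24 h infection of HEK 293 cells with ZIKV MR766 (MOI = 0.5). Compound preceded virus by 1 h; reduced signal reflects lower NS1 expression.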

[2] = qHTS of pediatric cancer cell lines to identify multiple opportunities for drug repurposing: Primary screen for TC32 cells (AID 1347089); note: nearly all actives have a fitted effect of over 60% in size
In short: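 Luminescent ATP read-out (CellTiter-Glo) of metabolically active TC32 cells after 48 h exposure. Concentration-response curves came from 11-point (MIPE, 0.78 nM–46 µM) or 8-point (NPC, 0.59 nM–46 µM) primary titrations; follow-up used 11 points.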

[3] = qHTS of pediatric cancer cell lines to identify multiple opportunities for drug repurposing: Primary screen for DAOY cells (AID 1347090); note: series mostly up to about 46 µM; nearly all actives have a fitted effect of over 55% in size
In short: (§1)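 Cell viability, CellTiter-Glo luminescence; 500-1,000 cells/well, 8- or 11-point titration, 48 h compound exposure at 37 degrees C, 5% CO2. Controls: DMSO neutral, bortezomib 2.3 µM final as positive.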

[4] = qHTS of pediatric cancer cell lines to identify multiple opportunities for drug repurposing: Primary screen for SJ-GBM2 cells (AID 1347091)
In short: as §1

[5] = qHTS of pediatric cancer cell lines to identify multiple opportunities for drug repurposing: Primary screen for A673 cells (AID 1347092); note: nearly all actives have a fitted effect of over 45% in size
In short: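 Cell viability of A673 measured by CellTiter-Glo ATP luminescence after 48 hours compound exposure. Dilution series spanned 0.78 nM to 46 µM (MIPE, 11-point) or 0.59 nM to 46 µM (NPC, 8-point); bortezomib 2.3 uM positive control.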

[6] = qHTS of pediatric cancer cell lines to identify multiple opportunities for drug repurposing: Primary screen for SK-N-MC cells (AID 1347093); note: series mostly up to about 46 µM
In short: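 Metabolically active cells were quantified by ATP-dependent luminescence (CellTiter-Glo, 15 min at room temperature) following 48 h treatment. Cells had been plated at 500-1,000 per well and settled for 5 h beforehand.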

[7] = qHTS of pediatric cancer cell lines to identify multiple opportunities for drug repurposing: Primary screen for NB-EBc1 cells (AID 1347095)
In short: (§2)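 CRCs from 8- or 11-point titrations (lowest final 0.59 nM NPC, 0.78 nM MIPE). Cell viability: CellTiter-Glo after 48 h incubation, 15 min room-temperature development, luminescence imaging.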

[8] = qHTS of pediatric cancer cell lines to identify multiple opportunities for drug repurposing: Primary screen for Saos-2 cells (AID 1347097); note: nearly all actives have a fitted effect of over 40% in size
In short: as §2

[9] = qHTS of pediatric cancer cell lines to identify multiple opportunities for drug repurposing: Primary screen for SK-N-SH cells (AID 1347098); note: nearly all actives have a fitted effect of over 65% in size
In short: (§3)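 Cells (500-1,000/well) rested 5 h, then received compounds for 48 h; metabolically active cells were measured by CellTiter-Glo luminescence. Final concentrations spanned up to 46 µM (MIPE, 11-point) or 0.59 nM-46 µM (NPC, 8-point) in primary screens, 11-point in follow-ups.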

[10] = qHTS of pediatric cancer cell lines to identify multiple opportunities for drug repurposing: Primary screen for NB1643 cells (AID 1347099); note: nearly all actives have a fitted effect of over 50% in size
In short: as §2

[11] = qHTS of pediatric cancer cell lines to identify multiple opportunities for drug repurposing: Primary screen for LAN-5 cells (AID 1347100)
In short: as §3

[12] = qHTS of pediatric cancer cell lines to identify multiple opportunities for drug repurposing: Primary screen for BT-12 cells (AID 1347101); note: nearly all actives have a fitted effect of over 25% in size
In short: as §3

[13] = qHTS of pediatric cancer cell lines to identify multiple opportunities for drug repurposing: Primary screen for OHS-50 cells (AID 1347103); note: nearly all actives have a fitted effect of over 40% in size
In short: as §3

[14] = qHTS of pediatric cancer cell lines to identify multiple opportunities for drug repurposing: Primary screen for BT-37 cells (AID 1347094); note: series mostly up to about 57 µM
In short: as §2

[15] = qHTS of pediatric cancer cell lines to identify multiple opportunities for drug repurposing: Primary screen for U-2 OS cells (AID 1347096); note: nearly all actives have a fitted effect of over 50% in size
In short: as §3

[16] = qHTS of pediatric cancer cell lines to identify multiple opportunities for drug repurposing: Primary screen for Rh18 cells (AID 1347102); note: nearly all actives have a fitted effect of over 65% in size
In short: as §3

Measured: Potency

OCc1ccccn1
inactive: [1] | [2] | [3] | [4] | [5] | [6] | [7] | [8] | [9] | [10] | [11] | [12] | [13]

CCc1cc(Cl)c(OC)c(C(=O)NC[C@@H]2CCCN2CC)c1O
inactive: [1] | [2] | [3] | [4] | [5] | [14] | [7] | [15] | [8] | [9] | [10] | [11] | [12] | [16]

CC(=O)NO
inactive: [1] | [2] | [3] | [4] | [5] | [14] | [7] | [15] | [8] | [9] | [10] | [11] | [12] | [16] | [13]

Cc1ccc(-c2ncc(Cl)cc2-c2ccc(S(C)(=O)=O)cc2)cn1
inactive: [1] | [2] | [3] | [4] | [5] | [6] | [7] | [15] | [8] | [9] | [10] | [11] | [12] | [13]

CCCCCCCC/C=C\CCCCCCCCN
inactive: [1] | [2] | [3] | [4] | [5] | [6] | [7] | [15] | [8] | [9] | [11] | [12] | [16] | [13]

O=C(O)CCNC(=O)c1ccccc1
inactive: [1] | [2] | [3] | [4] | [5] | [6] | [7] | [15] | [8] | [9] | [10] | [11] | [12] | [16] | [13]

Nc1ccc(C(=O)NCC(=O)O)cc1
inactive: [1] | [2] | [3] | [4] | [5] | [14] | [7] | [15] | [8] | [9] | [10] | [11] | [12] | [16] | [13]

CCCCCCCCCCCCCCCCO
inactive: [1] | [2] | [3] | [4] | [5] | [6] | [7] | [15] | [8] | [9] | [11] | [12] | [16] | [13]

FC1(F)C(F)(F)C(F)(F)C2(F)C(F)(F)C(F)(F)C(F)(F)C(F)(F)C2(F)C1(F)F (stereo not drawn)
inactive: [1] | [2] | [3] | [4] | [5] | [14] | [7] | [15] | [8] | [9] | [10] | [11] | [12] | [16] | [13]

COc1ccccc1N1CCN(CCCCNC(=O)c2ccc(-c3ccc(C(C)=O)cc3)cc2)CC1
inactive: [1] | [2] | [3] | [4] | [5] | [6] | [7] | [15] | [8] | [9] | [10] | [11] | [16] | [13]

CCCc1ncc(C[n+]2ccccc2C)c(N)n1
inactive: [1] | [2] | [3] | [4] | [5] | [14] | [7] | [15] | [8] | [9] | [10] | [11] | [12] | [16] | [13]
